Screening results: PubChem, NMMLSC
LAP4 TOR yeast = modulators of TOR pathway LAP4-GFP in S. cerevisiae; S. cerevisiae LAP4-GFP multiplex, flow cytometry GFP, 3 h; median GFP as percent of DMSO wells; GFP response vs DMSO, % at 10 µM; 0.34% of 320,000 active;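 active means GFP response vs DMSO above a set limit, about the screen mean plus 3 SD, cut at about 150% in these data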
RPL19A TOR yeast = alters RPL19A-GFP fluorescence in TOR pathway yeast screen; 0.3% of 330,000 active; percent response vs DMSO, % at 10 µM; S. cerevisiae RPL19A-GFP strain, flow cytometry, 3 h; hits give low values;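 active means percent response vs DMSO below 50%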;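 further: median channel GFP fluorescence of the barcoded RPL19A-GFP strain; ratio of sample median GFP to plate DMSO average so 100% = DMSO; lower means less RPL19A-GFP as with rapamycin TOR inhibition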
CIT2-GFP yeast = modulators of TOR pathway CIT2-GFP in S. cerevisiae; 0.065% of 320,000 active; S. cerevisiae CIT2-GFP strain, flow cytometry, 3 h; 100 means same as DMSO wells; GFP response vs DMSO, % at 10 µM; AID 2029;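 active means GFP response relative to DMSO above a set limit, near the screen mean plus 3 SD, cut at about 150% in these data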;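 further: ratio of well median GFP fluorescence to mean of DMSO wells on the plate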
MEP2 TOR yeast = modulators of TOR pathway MEP2-GFP in S. cerevisiae; S. cerevisiae MEP2-GFP strain, flow cytometry GFP, 3 h; 100% = DMSO control level; GFP response vs DMSO, % at 10 µM; 0.51% of 330,000 active; AID 2016;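 active means GFP response versus DMSO above a set limit, roughly screen mean plus 3 SD, cut at about 180% in these data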;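 further: median GFP fluorescence of the barcode-gated MEP2-GFP cells per well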
AGP1-GFP MLPCN = alters AGP1-GFP fluorescence in TOR pathway yeast screen; S. cerevisiae AGP1-GFP multiplex flow cytometry, 3 h; GFP as percent of DMSO wells; GFP response vs DMSO, % at 10 µM; 0.02% of 320,000 active;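 active means GFP response relative to DMSO above a set limit, near screen average plus 3 SD, cut at about 150% in these data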;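 further: median GFP channel fluorescence of the gated AGP1 strain per well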
LAP4 cherry2 = second confirmation of modulators of TOR reporter LAP4-GFP in yeast; shares compounds with LAP4 TOR yeast; S. cerevisiae LAP4-GFP strain, flow cytometry GFP, 3 h; GFP response vs DMSO, % at 10 µM; 20% of 590 active;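 active means GFP signal as percent of the solvent control above about 150%, meaning raised reporter expression, limit read from the data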;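 further: ratio of well median GFP fluorescence to plate DMSO mean so 100% = DMSO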
MEP2-GFP pick2 = reconfirmed MEP2-GFP TOR pathway modulator in yeast | shares compounds with LAP4 TOR yeast | S. cerevisiae MEP2-GFP strain, flow cytometry GFP, 3 h | GFP response vs DMSO, % at 10 µM | 10% of 590 active | AID 2622;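 active means GFP signal above 150% of the solvent control wells, that is a rise of more than half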;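 further: median channel GFP fluorescence of all gated yeast cells per well; ratio of median GFP to plate DMSO average so 100% = DMSO level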
RPL19A-GFP pick2 = second confirmation of modulators of TOR reporter RPL19A-GFP in yeast; shares compounds with LAP4 TOR yeast; S. cerevisiae RPL19A-GFP strain, flow cytometry GFP, 3 h; hits give low values; 100% means same as DMSO wells; GFP response vs DMSO, % at 10 µM; 3% of 590 active;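 active means under 65% GFP response relative to DMSO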;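 further: median GFP channel fluorescence per well over the all cells gate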
CIT2-GFP pick2 = second confirmation of modulators of TOR reporter CIT2-GFP in yeast | GFP response vs DMSO, % at 10 µM | S. cerevisiae CIT2-GFP strain, flow cytometry GFP, 3 h; DMSO control wells read 100% | shares compounds with LAP4 TOR yeast | 8% of 590 active;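 active means GFP response vs DMSO above about 150%, limit read from the data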;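 further: median green fluorescence per well over all gated yeast cells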
AGP1-GFP pick2 = yeast AGP1-GFP TOR reporter modulation, second cherry pick | shares compounds with LAP4 TOR yeast | S. cerevisiae AGP1-GFP strain, flow cytometry GFP, 3 h | 590 tested, under 10 active | percent response vs DMSO, % at 10 µM;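 active means over 150 percent of DMSO response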;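 further: median GFP channel fluorescence over all cells without mother daughter split; sample median GFP divided by mean DMSO control so 100% equals DMSO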
s288c autofluor = yeast s288c autofluorescence artifact, counter-screen. shares compounds with LAP4 TOR yeast. S. cerevisiae s288c, 520 nm autofluorescence, flow cytometry, 3 h; hits give high values; zero means same as solvent-only cells. fluorescence change (kMESF span) at 33 µM. 610 tested, under 10 active;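 active means fluorescence span over the dose series, or activity score, above about 33, limit read from the data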
* hit, by the source's call; . = not tested or not shown; + = active, no number; [ ] = remark or other dose. Rows were chosen to be rich in hits. Some 0.93% of all compounds tested hit in one or more screens of this group.

SMILES	LAP4 TOR yeast	RPL19A TOR yeast	CIT2-GFP yeast	MEP2 TOR yeast	AGP1-GFP MLPCN	LAP4 cherry2	MEP2-GFP pick2	RPL19A-GFP pick2	CIT2-GFP pick2	AGP1-GFP pick2	s288c autofluor
S=C(NCCc1ccccc1)NC1CCCCCC1	110.8	107.3	104.7	95.1	101.5	.	.	.	.	.	.
O=C(/C=C/c1ccccn1)c1ccc(Br)cc1O	154.8*	87.3	81.4	84.0	87.7	165.3*	118.8	90.8	96.0	94.5	1.5
O=C(NCC(=O)N1CCOCC1)c1ccc(Cl)c(Cl)c1	104.0	100.1	109.6	108.2	102.9	.	.	.	.	.	.
CCOC(=O)C(C(=O)OCC)C(C(=O)OCC)N1CCOCC1 (centres undefined)	180.1*	64.5	75.5	88.3	67.8	.	.	.	.	.	1.33
O=C(/C=C/c1cccc([N+](=O)[O-])c1)c1ccc([N+](=O)[O-])o1	242.6*	70.7	75.3	82.7	67.7	181.7*	138.1	94.3	125.5	87.3	1.4
C/C(=N\Nc1ncnc2sc(C)c(C)c12)c1ccccn1	869.2*	182.6	+	+	202.9*	.	.	.	.	.	93.5*
COc1ccccc1CNC(=O)C(NC(=O)c1ccccc1)C(C)C (centres undefined)	90.5	92.2	101.0	100.8	85.2	.	.	.	.	.	.
CS(=O)(=O)Nc1ccc(S(=O)(=O)N2CCCCCC2)cc1	82.9	103.8	98.8	100.3	94.1	.	.	.	.	.	.
COC(=O)c1c(NC(=O)CSc2nc3nc(C)cc(C)n3n2)sc(C)c1C	93.7	96.6	97.9	94.3	93.5	.	.	.	.	.	.
COc1ccc(CC(=O)N/N=C(\C)CC(=O)Nc2ccc(N(C)C)cc2)cc1OC	91.0	100.8	101.7	106.4	94.7	.	.	.	.	.	.
CCOC(=O)Cn1c(CN2CCOCC2)nc2c1c(=O)[nH]c(=O)n2C	95.9	92.8	111.9	97.3	98.1	.	.	.	.	.	.
COc1ccc(C(=O)C2CCCN(C(=O)Cn3nc(C)cc3C)C2)cc1F (centres undefined)	98.6	99.5	96.7	105.3	102.0	.	.	.	.	.	.
O=C(Nc1ccc(C(F)(F)F)cc1)c1cc(S(=O)(=O)NCC2COc3ccccc3O2)ccc1F (centres undefined)	98.3	101.5	105.5	101.4	105.1	.	.	.	.	.	.
Cc1ccc(NC(=O)NCc2ccccn2)c(C)c1	69.5	112.4	93.9	105.7	96.3	.	.	.	.	.	.
COc1cc(N=c2ssnc2Cl)cc(OC)c1	150.5*	91.0	74.1	90.2	83.8	114.4	109.8	92.7	121.0	95.8	1.01
CC1=NNC(=O)/C1=C\c1cn(-c2ccccc2)nc1-c1cccs1	262.6*	92.5	93.8	107.6	88.0	.	.	.	.	.	3.03
CCn1cc(C(=O)Nc2ccc(OC)c(S(=O)(=O)N3CCCCC3)c2)c(=O)c2ccc(C)nc21	157.7*	106.9	137.9	175.0*	112.8	96.2	101.5	101.7	97.2	102.7	.
Cc1cc(C)nc(Nc2n[nH]c(COc3ccc4ccccc4c3)n2)n1	104.9	96.0	93.4	104.1	100.7	.	.	.	.	.	.
CCOC(=O)C1=C(C)N(c2ccc(C)cc2)C(=O)/C1=C\c1ccc(O)c(OC)c1	112.4	100.3	95.0	105.4	106.0	.	.	.	.	.	.
